Among all 300,000 compounds or so, about 22,000 (7.3%) were called active. About 2% were inconclusive and are not listed. This is one part of a sample in which actives are shown more often than they occur. Cut-off read from the data, not from the text of the source: active = activity score below about -60%; inconclusive = mostly about -28% to -61%; inactive = positive scores.
Experiment: Activators working through SNCA 5'UTR binding (MLPCN) (AID 1814)
Details: alpha-synuclein 5'UTR reporter, activators screen; hits give low values; tested at 7.5 µM
With O=C(Nc1ccc2nccnc2c1)c1ccco1 the activity score was -105% (active). For COc1ccc2c(Cl)c(C(=O)NCc3ccco3)sc2c1, the activity score was -164% (active). In the case of CCOc1cc(N2CCOCC2)c(OCC)cc1NC(=O)COc1cccc2cccnc12, the activity score is reported as 88.8% (inactive). In the case of Cc1ccc(NN=C2C(=O)OC(C)(C)OC2=O)c(C)c1, the activity score is reported as -140% (active). With Cc1c(C(=O)N2CCCc3ccccc32)sc2nc(-c3ccccc3)cn12 the activity score was -83.5% (active). For Cc1cccc(N=Nc2c(C)[nH]n(-c3ccccc3)c2=O)c1, the activity score was -126% (active). For CN(C)c1ccc(-c2nnc(-c3cccnc3)o2)cc1, the activity score was -195% (active). For CC1(C)CCSC(/C=C/c2ccccc2)=N1, the activity score was -123% (active). In the case of Cc1c(N=Nc2ccc(N(C)C)cc2)c(=O)n(-c2ccccc2)n1C, the activity score is reported as -101% (active). In the case of CC(=O)Nc1ccc(-c2nc3ccccc3o2)cc1, the activity score is reported as -91.4% (active). In the case of COC(=O)c1cc(Cl)c(NC(=O)c2ccco2)cc1OC, the activity score is reported as -96% (active). In the case of Clc1ccc(-c2cc(-c3ccccn3)on2)c(Cl)c1, the activity score is reported as 108% (inactive). In the case of COc1ccccc1-c1cnn2c(N3CCOCC3)cc(C)nc12, the activity score is reported as -164% (active). In the case of COc1ccc2nc(Nc3nc4ccc(NC(C)=O)cc4s3)sc2c1, the activity score is reported as -95.5% (active). For CCS(=O)(=O)c1cc([N+](=O)[O-])c(Sc2ccccc2N)s1, the activity score was -91.3% (active). In the case of Cn1sc(NC(=O)c2ccccc2)nc1=O, the activity score is reported as -72.7% (active). In the case of COC(=O)c1c(NC(=O)COc2ccc(Cl)cc2Cl)sc2c1CC(C)(C)NC2(C)C, the activity score is reported as 102% (inactive). In the case of COc1ccc(C2CC(c3cccs3)=Nc3ccccc3S2)cc1OC (centres undefined), the activity score is reported as -90.7% (active). For CC(=O)NCC(=O)N1CCC(n2nccc2NC(=O)CCCc2ccccc2)CC1, the activity score was -67.3% (active). With CNc1[nH]ncc1[N+](=O)[O-] the activity score was -74.2% (active). In the case of Cc1ccnc(NC(=O)CCNS(=O)(=O)c2ccc(C)c(C)c2)c1, the activity score is reported as -87.9% (active). With CCOC(=O)c1ccc(NC(=O)c2cccnc2)cc1 the activity score was -77.6% (active). With Cc1ccc(/C=N/NC(=O)CSc2nc3ccccc3o2)cc1 the activity score was -108% (active). For CC(=O)c1cccc(NC(=O)Nc2ccc(C)cc2)c1, the activity score was -144% (active). With CC(=O)Nc1ccc(C(=O)/C=C/c2ccc[nH]2)cc1 the activity score was -142% (active). In the case of Fc1ccccc1OCCSc1nc2ccccc2o1, the activity score is reported as -139% (active). In the case of CSc1nsc(NC(=O)Nc2ccccc2)n1, the activity score is reported as -123% (active). In the case of O=C(Nn1c(SCc2ccc([N+](=O)[O-])cc2)nc2ccccc2c1=O)c1ccc(F)cc1, the activity score is reported as -81.2% (active). In the case of O=C(NC(=S)Nc1ccc(Cl)cc1Cl)C1CC1, the activity score is reported as -107% (active). With CN(C)CCNC(=O)c1[nH]nc2c1CCc1ccccc1-2 the activity score was -73.6% (active). For O=C(Cn1cc(C(=O)c2cccs2)c2ccccc21)NCc1cccs1, the activity score was -69.5% (active). In the case of CC(C)c1ccc(/C=C2\NC(=O)NC2=O)cc1, the activity score is reported as -66.1% (active). With Cc1ccc(NC(=O)c2cc3ccccc3o2)cc1 the activity score was -123% (active). With CCc1ccc(-c2cc(C(=O)NN3CCN(C)CC3)c3ccccc3n2)cc1 the activity score was -112% (active). With O=C(c1cc(-c2ccccc2O)on1)N1CCCC1 the activity score was -142% (active). For COc1ccc(C(=NN)c2ccc(OC)cc2)cc1, the activity score was -133% (active). With COC(=O)c1ccc(NC(=O)Nc2ccc(C)cc2)cc1 the activity score was -81.9% (active). With O=C(NNC(=O)c1cc2c(s1)CCCC2)c1ccccc1 the activity score was -80.5% (active). In the case of CC(=O)Nc1ccc(/C=C/C(=O)c2ccccc2)cc1, the activity score is reported as -201% (active). For Cc1nc2ccccc2nc(=O)c1NNc1ccc([N+](=O)[O-])cc1, the activity score was -109% (active). With COc1ccc(-n2ncc3c(N4CCc5ccccc54)ncnc32)cc1 the activity score was -240% (active). In the case of CCn1nc(C)c(NC(=O)/C=C/c2ccc(OC)c(COc3ccc(Br)cc3)c2)c1C, the activity score is reported as 61.8% (inactive). With COc1ccccc1-c1cc(C(=O)N2CCCCC2)no1 the activity score was -93.5% (active). With CCOC(OCC)c1ccc(/C=C\c2nccc(N)n2)cc1 the activity score was -117% (active). In the case of C=CCN(C(=O)Nc1ccc2oc(C)nc2c1)c1ccccc1, the activity score is reported as -65.8% (active). In the case of C/C(=N\NC(=O)c1nc(C)cc(C)n1)c1ccccc1, the activity score is reported as -137% (active). With O=C(c1cc(COc2ccc(F)cc2F)on1)N1CCOCC1 the activity score was -124% (active). For COc1ccccc1N1CCN(/N=C\C(Br)=C\c2ccccc2)CC1, the activity score was -74.9% (active). In the case of C=CCn1c(=NC(=O)c2cccs2)sc2cc(NC(C)=O)ccc21, the activity score is reported as -164% (active). With O=C(Nc1ccc(N2CCOCC2)cc1)c1ccc(-c2ccccc2[N+](=O)[O-])o1 the activity score was -107% (active). In the case of O=C(Nc1ccc2c(c1)OCCO2)c1cnccn1, the activity score is reported as -68.9% (active). In the case of O=C(NCc1ccccn1)c1cc2ccccc2oc1=O, the activity score is reported as -79.8% (active). In the case of O=C(Nc1cccnc1Cl)c1cc(-c2ccccc2O)on1, the activity score is reported as -179% (active). For COc1ccc(-c2nc3cc([N+](=O)[O-])ccc3o2)cc1OC, the activity score was -65.4% (active). With COc1ccc(-c2csc3nc(-c4ccccc4F)oc(=O)c23)cc1OC the activity score was -63.1% (active). For CC(C)(C)c1cc(C(=O)N/N=C/c2ccc([N+](=O)[O-])s2)n[nH]1, the activity score was 64% (inactive). In the case of Cc1nonc1NC(=O)CSc1nc2ccccc2cc1C#N, the activity score is reported as -91.1% (active). With O=C(/C=C/c1ccco1)Nc1ccc(Oc2ccccc2)cc1 the activity score was -217% (active). With O=C(CN1C(=O)COc2ccccc21)Nc1ccc(F)cc1 the activity score was -126% (active). For O=C1N/C(=C/c2cccn2-c2ccccc2)C(=O)N1c1cccc(Cl)c1, the activity score was -65.3% (active). For Cc1csc(NC(=O)CSc2nnc(-c3cccnc3)o2)n1, the activity score was -101% (active). In the case of CC(C)Sc1ncnc2c1cnn2-c1ccccc1, the activity score is reported as -82.1% (active). In the case of O=C(NCc1ccccn1)c1cc(-c2ccccc2Cl)on1, the activity score is reported as -99.8% (active). With CC(=O)c1ccc(NC(=O)CCc2nnc3ccc(NCc4ccco4)nn23)cc1 the activity score was -95.3% (active). In the case of O=C1/C(=C\Nc2ccccc2)CCN1c1ncccn1, the activity score is reported as -99.5% (active). With O=C(Nc1ccc2c(c1)OCCO2)c1ccoc1 the activity score was -84.8% (active). With Fc1cccc(Cl)c1CSc1ccc(-c2ccco2)nn1 the activity score was -172% (active). In the case of O=C(N/N=C/c1ccc(OCc2ccccc2)cc1)c1ccc(O)cc1, the activity score is reported as -70.7% (active). In the case of S=C(c1ccc(-c2ccccc2)o1)N1CCCCC1, the activity score is reported as -113% (active). With Cc1cc(C)c2nc3nc(C)cc(C)c3c(N)c2c1 the activity score was -190% (active). For COc1cc(/C=C(\C#N)c2nc3c(s2)CC(C)CC3)ccc1O (centres undefined), the activity score was -208% (active). For COc1ccc(C(=O)Nc2ccc(CN3CCOCC3)cc2)cc1, the activity score was -86.6% (active). With O=C(COc1ccc(Cl)cc1)Nc1ccccc1CO the activity score was -81.1% (active). In the case of COc1ccc(OCc2ccc(-c3nc4ccccc4c(=O)n3N)o2)cc1, the activity score is reported as -143% (active). In the case of CC(C)n1c(=O)[nH]c2cc(C(=O)Nc3ccccc3)ccc21, the activity score is reported as -119% (active). For CN(C)c1nc(=Nc2cccc(Cl)c2)ss1, the activity score was -64.3% (active). With CC(C)Cc1cc(C(=O)NCCc2ccccc2)no1 the activity score was -169% (active). In the case of COCc1cc(C)nc(SCC(=O)Nc2cccc(C)c2)c1C#N, the activity score is reported as -67.6% (active). In the case of Clc1ccc(-c2nnc(SCc3nc4ccccc4s3)o2)cc1, the activity score is reported as -162% (active). For CCC(=O)/C(=C(/O)c1ccccc1)c1nc2ccccc2[nH]1, the activity score was -69% (active). With Cn1c(SCc2nc3ccccc3s2)nnc1-c1ccc2c(c1)OCO2 the activity score was -72.1% (active). For COc1ccc(OC)c(/C(C)=N\NC(=O)c2cc3cc(Cl)ccc3n2C)c1, the activity score was -215% (active). For Nc1c(C(=O)Nc2ccc3c(c2)OCCO3)nnn1Cc1ccccc1, the activity score was -194% (active). With S=C(NCCc1ccccc1)NCC1CCCO1 (centres undefined) the activity score was -78.2% (active). With Cc1cccc(C(=O)Nc2ccc3c(c2)C(=O)N(CC(C)C)C3=O)c1 the activity score was -149% (active). With O=C1C(C=NCC2CCCO2)=C(O)c2ccccc21 (centres undefined) the activity score was -95.6% (active). For CCc1noc(C)c1C(=O)Nc1nc2ccc(OC)cc2s1, the activity score was -85% (active). In the case of N=c1c2c3c(sc2nc2n1CCCCC2)CCCC3, the activity score is reported as -89.5% (active). In the case of Cc1cccc(NC(=O)Nc2ccc3c(c2)OCO3)n1, the activity score is reported as -251% (active). For O=C(Nc1ccc2c(c1)CCC2)c1ccc(Br)s1, the activity score was -159% (active). In the case of CS(=O)(=O)N1CCc2cc(C(=O)Nc3ccccc3Br)ccc21, the activity score is reported as -124% (active). With C/C(=N\NC(=O)Cc1ccc(Cl)cc1)c1ccccn1 the activity score was 85.6% (inactive). For Cc1ccc(-c2cc(C(=O)NCc3cn(C)nc3C)c3cc(Br)ccc3n2)cc1, the activity score was -87.5% (active). With CCS(=O)(=O)n1nc(-c2ccccc2)nc1SCc1ccccc1 the activity score was -118% (active). With COc1ccc(Nc2ncnc3sc(C)cc23)cc1 the activity score was -159% (active). For O=C(COc1ccc2oc3c(c2c1)CCCC3)Nc1ccccn1, the activity score was -131% (active). With COc1ccccc1Cc1nc(-c2ccc(C)cc2)no1 the activity score was -97.1% (active). In the case of COc1ccc(-n2cnc3cc(NCc4ccco4)ccc32)cc1, the activity score is reported as -126% (active). With CS(=O)(=O)Nc1ccc(C2=NN(S(C)(=O)=O)C(c3cccs3)C2)cc1 (centres undefined) the activity score was -69.5% (active). In the case of O=C(Nc1ccc(O)cc1)c1ccc(NC(=O)c2ccco2)cc1, the activity score is reported as -72.7% (active). For Cc1ccc(NC(=O)Nc2nnc(-c3ccncc3)s2)cc1, the activity score was -68% (active). For CCc1ccc(Oc2coc3cc(OC(=O)c4cc5ccccc5oc4=O)ccc3c2=O)cc1, the activity score was -67% (active). In the case of COc1ccc2c(c1)CCc1cn3ncc(C#N)c3nc1-2, the activity score is reported as 68.1% (inactive). In the case of Cc1ccc(-n2c(C)cc(/C=C(\C#N)C(=O)NCC3CCCO3)c2C)cc1 (centres undefined), the activity score is reported as -133% (active).

Source: PubChem BioAssay AID1814 (Broad Institute, 2009)
